The values that follow come from PubChem BioAssay AID1508600 (Functional Genomics Laboratory (NCATS/FGL), 2020).

Hit rate of the full screen: of about 53,000 sequences, about 3,700 (7%) were called active.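 Rule for the calls: active = gene knockdowns whose robust z-score for IL-1 alpha signal is at least 2 or at most -2, so actives lie on both sides; inactive = the rest.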 The sample as a whole holds a higher share of actives than the screen did.

The nature of the test: Components of the Cytosolic LPS Sensing Pathway: Gene Identification via Genome-wide siRNA Screen.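 Note: robust z of the log signal after scaling to non-targeting control siRNA wells of the plate.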 The following applies: RAW264.7 macrophages, IL-1a HTRF, actives lie on both sides, screened at 100 nM (by protocol), cells primed 5 h with Pam3CSK4 first. Put shortly:
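RAW264.7; siRNA 100 nM final, RNAiMAX, 48h 37 degrees C; Pam3CSK4 5 h; LipidA + TransIT-TKO 24 h; IL-1a HTRF; CellTiter-Glo viability; robust z vs negative-control median.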
(In TR-FRET formats the signal depends on donor and acceptor labels being close together.)
For GGGCCAAUAAAGCAACUGCTT against Laptm5, the z-score was 0.704 (inactive).

Consider GGCCCUCACAAUGAAUAUGTT against Efs, for which the z-score is -0.115 (inactive).

For GGCAUUCUGUGAGACACAATT against Exosc10, the z-score was 0.389 (inactive).

Take GGAAUCAAAGGUCAAGCCATT against Rnf181: the z-score was 2.17 (active).

As to CCUGAUUGGGAUCUCAAGATT against Ccdc12, the z-score was -0.673 (inactive).

Regarding GGAGCAGAAGUCAAUCAGGTT against Myo1b, the z-score was 0.419 (inactive).

Consider GGACCUUAAGAGAUAUCAATT against Acsm4, for which the z-score is 2.9 (active).

With CCAACGCGCACGGCCGCGCTT against Tmem158, the z-score is -0.359 (inactive).

On to GGAGACUGAGGAAGAAUCUTT against Atcay, for which the z-score was -0.302 (inactive).

As to GCAUGUCGCCUUGAAAUUATT against Cpne4, the z-score is 0.202 (inactive).

GGAAUUCCUUCACAUCUGGTT against Tc2n: the z-score is 0.4 (inactive).

Regarding GGACUACCAAUACGAACUGTT against Il23a, the z-score was 2.22 (active).

As for CCCAUCUGUUUGAGUGUAUTT against Ms4a1, the z-score was -0.305 (inactive).

For the sequence GCCAUUACCCGGUAUAUGATT against Sesn1, the z-score was -1.96 (inactive).

Turning to “CCUACUACACCACUUGGGUTT against Dpm2”, the z-score was 0.365 (inactive).

In the case of “GCAGAAUCGCUUCAGUUCUTT against Tmed6”, the z-score is 0.49 (inactive).

In the case of GGCAGAUUCAGACCUUCGATT against Sult1c2, the z-score is -0.753 (inactive).

For GCACCAUGAAUGGAGAUGATT against Prl2c5, the z-score is -2.56 (active).

GCAAGAAGUUCCUAUCAUCTT against Polr2b: the z-score is -1.67 (inactive).

Regarding CCAAAUGUAGCGGAACUGATT against Rsu1, the z-score was 0.195 (inactive).

As for CCUUCUCCUCGUGCAAGUATT against Cort, the z-score was 2.05 (active).

Turning to CCAUGAUCGCUAGUGAAGCTT against Mrpl24, the z-score is -0.743 (inactive).

Turning to GGACUUUGUAACUAAUACCTT against Slco2b1, the z-score is 0.914 (inactive).

Take CGACCUCCAGUAAUAACCUTT against Olfr310: the z-score is -0.746 (inactive).

Regarding GGUGCUCUCAAGUGGGAUUTT against Gm5114, the z-score is -2.15 (active).

Regarding CGUUUCCUGCUCAAAUCCUTT against Abhd2, the z-score was -1.17 (inactive).

For GCUUAUCAUCUCCAGACAGTT against Svop, the z-score was -0.144 (inactive).

Consider CCAGUAGAAAGAAUCCAGATT against Gm128, for which the z-score was 0.0855 (inactive).

For GCAACUUGUCAGAUGUUUCTT against Trpm7, the z-score is 3.35 (active).

Regarding CCAAUCUGAAGUGCUACUATT against Trim42, the z-score is 0.368 (inactive).

Turning to GGCCUCCUAUAGACGGGAUTT against Vdac3, the z-score was 2.49 (active).

Consider GCUUUAUCCACAGGUGCCATT against Olfr1350, for which the z-score was -1.9 (inactive).

In the case of GCAAUGACAGAACAUACAGTT against Cts7, the z-score was 1.67 (inactive).

As to GCAUUGUCGUGUCUUCUCUTT against Tti1, the z-score was -2.13 (active).

As to GCUUAUCGAAUUCUUCUCCTT against Cnpy2, the z-score is 0.417 (inactive).

GGCUUCAGUGAUGAAUGAATT against Tor1aip1: the z-score is -0.594 (inactive).

Regarding GCAUACGAUGGGAAUUGUATT against Wdr5b, the z-score was -1.6 (inactive).

Take GGUUAUGCCUUCAGUGAAGTT against Prep: the z-score was -0.14 (inactive).

With GCUGGUCUAUGUGGAAAGGTT against Brap, the z-score is 2.32 (active).

As to CCUACCACAUGGAUGAGUATT against Accs, the z-score is 0.525 (inactive).

Take CCUUGGGACUGACUGUAAGTT against Ptrh2: the z-score is -0.887 (inactive).

Regarding CCCUAAGGUGGCAGAAAUCTT against Atp1a2, the z-score was -1.49 (inactive).

On to GGACUAUUCACACUAAGUCTT against Them5, for which the z-score was -0.214 (inactive).

Regarding GGCAAACCAGGAAAAGGUCTT against Abhd2, the z-score was -2.33 (active).

With GCAACACACCAUAUCAGGATT against Tas2r135, the z-score is -0.322 (inactive).

Consider CCCACGCUUAGCAAUAUCATT against Get3, for which the z-score is -1.49 (inactive).

Regarding GGUUUUGAAAAAGCAUCAATT against Myoz2, the z-score is -0.365 (inactive).

GGUCUAUUUGACCUCUUAATT against Bcl2l13: the z-score was 2.22 (active).

Turning to GGUAUUCCUGUCUCAGGUCTT against Matn1, the z-score was -0.59 (inactive).

Take GGCAACCAGUCUCAUCAAUTT against Scgb1b27: the z-score is -0.927 (inactive).

With GGUUCUGGAAGAAGAAAAGTT against Irgq, the z-score is 1.31 (inactive).

In the case of GGUAGCAUUAUUUGUCCUATT against Pcdh15, the z-score was 0.675 (inactive).

With GGCGAUGUGAAAAUCUUAATT against Xpnpep2, the z-score was 3.65 (active).

In the case of GGCAGGAUAUGUAUUCUGATT against Tmem121b, the z-score is 1.15 (inactive).

For the sequence GGUGGACAAGAUGAUGGAATT against Gps2, the z-score is 1.92 (inactive).

As for CGAUUUCAUCGAACACUUCTT against Ccnd1, the z-score was 1.37 (inactive).

With CGUAUUGUUUCCUAGCACATT against Arhgef38, the z-score is 2.08 (active).

“CCAAUGACUUCUGGUUAGATT against Tdpoz1”: the z-score was 0.665 (inactive).

For the sequence GCAACUUGUUAGUGGACUCTT against Olfr620, the z-score is -1.08 (inactive).

As to AAUAGACUGGUACUCUCUGTT against Olfr476, the z-score is 1.08 (inactive).

In the case of GGAGCUGUGCAAGAGGAAATT against Wnt16, the z-score was 1.01 (inactive).

As to CCUUCCAUGGUGAGGAUAATT against Stim1, the z-score was -2 (active).

With GGAAGAUGGGCUAUUUCAUTT against Gabra6, the z-score was 0.545 (inactive).

On to GGUAACUGGUGUCAUUUAATT against Zfp474, for which the z-score is 0.619 (inactive).

With GGGAAUAGCAAACUUAUCUTT against Nfil3, the z-score was -0.688 (inactive).

As for GGACAAGUGUCAGAUAUCATT against Asah2, the z-score was -2.02 (active).

As to GGUGAUGCUGGAAUCUUCCTT against Svop, the z-score is 0.216 (inactive).

Regarding GGAGUUUGUAUCAAACUUATT against Zcchc8, the z-score was 0.0121 (inactive).

Regarding GGCUUGUUAAUGAAUGCACTT against Ankrd9, the z-score was -0.894 (inactive).

With GGUAGACUCUAGAUUAAGATT against Srrm2, the z-score is -0.58 (inactive).

Take GGUGUCAGCGAAAAGCAGUTT against Ring1: the z-score was -2.2 (active).

Regarding GCAUUCGUUCGGCACGUGUTT against Bcl2l14, the z-score was -0.0672 (inactive).

Take GGAAACACGUCUCCUCCAUTT against Krt87: the z-score was 1.26 (inactive).

In the case of GCAGAUACUGAGAUGCUAUTT against Dkk4, the z-score is 2.24 (active).

Take GGUCAGGCUGAGGAAUUCATT against Cyp2s1: the z-score was -0.562 (inactive).

Regarding GGACAGCUGGCUUCUAAAUTT against Lmntd1, the z-score was 0.137 (inactive).

For the sequence GGAGCAGAUGAGAUCCAAGTT against Cdc42se1, the z-score was -0.256 (inactive).

As to GAUUGGAACUUGUGGAUCUTT against Defb8, the z-score was 0.424 (inactive).

Turning to GGAUUUUGCUCAGACGACATT against Taf1a, the z-score is 0.291 (inactive).

As for GCGAUUGAUGAAUUUCGACTT against Atp9b, the z-score is 0.616 (inactive).

Take GCCGGAAGAUAAGGCUCAUTT against Gap43: the z-score is -2.2 (active).

For GGAGAGUUACGACGUAUUCTT against Ckb, the z-score is 0.23 (inactive).

As to GGGUUCAAGAGAUGAUAUUTT against Usp11, the z-score is 0.245 (inactive).

GGGACCAGAACCACAAACATT against Ghsr: the z-score is -1.62 (inactive).

As for CCUUGGACUUGAGUUCCAATT against Ssu2, the z-score was 1.58 (inactive).

CCCAGCUCUGUUUAAUGAUTT against Klf8: the z-score is -0.449 (inactive).

For the sequence “GGCUAUGUUCACCUGUGGATT against Kbtbd12”, the z-score is -2.66 (active).

Consider CCUGUGCUCUUAUUAUCAATT against Rpp14, for which the z-score is 0.693 (inactive).

For the sequence GGAAAACCAACAAAGCAAATT against Pde10a, the z-score was -0.692 (inactive).

On to GGGACACUGUGUCCCUUCUTT against Tmem189, for which the z-score was -0.0937 (inactive).

For the sequence CCACUCUAAUGAUGUUUUUTT against Slc46a3, the z-score is 0.411 (inactive).

Turning to GGAGUUCCAGAAGCUUCUATT against Vwa3b, the z-score is -1.72 (inactive).

With GGCAGCGAUUGACAAAAUGTT against Eefsec, the z-score was -0.756 (inactive).

As for GGACAGAUCUUUGAAGCAGTT against Vps18, the z-score was -1.7 (inactive).

Consider CGACUCCAUGUGGACUUAUTT against Gca, for which the z-score is -1.16 (inactive).

As for GGUUCUCCAUACUUAUGCCTT against Prex1, the z-score is 2.97 (active).

Take GGAAAAAAUCAAGAGUGAATT against Fam50a: the z-score was -0.157 (inactive).

For the sequence CCAAAAGCAUAUCAGUCGGTT against Olfr1122, the z-score is 1.48 (inactive).

On to GGAAGUAACCACAUCCUAUTT against Epn2, for which the z-score is -0.628 (inactive).

For GGUUUUAAAGGCCAUAUUGTT against Msmo1, the z-score is -1.72 (inactive).

On to CGGUUUAACAGCAAGGGUATT against Sec61a1, for which the z-score was -2.75 (active).

CCGACAUUUUCGUCACCAGTT against Gabra1: the z-score is -1 (inactive).

Consider GGUAGAUGGCAUCUACUAUTT against Josd2, for which the z-score is 0.663 (inactive).

Consider GGGACACAUACUGUAGUAUTT against Pspc1, for which the z-score is 0.00343 (inactive).

With GGCAGCUGUAGAGGUGUUCTT against Haus7, the z-score was 2.36 (active).

Take GCUUGCUAGAGUGAUCUCGTT against Adsl: the z-score was -0.331 (inactive).

As to GGGCUUUCACACAAUCCCUTT against Kcns1, the z-score is -0.362 (inactive).
